Experimental data reported in PubChem BioAssay (NCATS).
Results filed as inconclusive are left out. Active and inactive are the calls of the source. Calls come from the whole dose curve; as a rule, active = well fitted curve in the direction sought with a large enough effect; inconclusive = small, poorly fitted or top-dose-only effect, or another doubt; inactive = no such curve, though single readings can be large; an effect the other way counts as inactive or inconclusive.

Assays:
[1] = NS1 protein of Zika virus - qHTS assay to identify small molecule inhibitors in human HEK 293 cells (AID 1347053);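 note: series mostly up to about 46 µM; plate controls were infected untreated cells for no effect and uninfected cells for full effect; nearly all actives have a fitted effect of over 55% in size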
Method in brief: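 HEK 293 cells, seeded 20 h at 37 C, were pretreated with compound 1 h, then infected with ZIKV MR766 (MOI = 0.5) for 24 h. NS1 was read by TR-FRET with two anti-NS1 antibodies, normalized to uninfected and infected wells.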

[2] = qHTS of pediatric cancer cell lines to identify multiple opportunities for drug repurposing: Primary screen for DAOY cells (AID 1347090);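 note: series mostly up to about 46 µM; plate controls were DMSO for no effect and bortezomib for full effect; nearly all actives have a fitted effect of over 55% in size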
Method in brief: (§1)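 Eight- or eleven-point concentration series, 48 h treatment at 37 degrees C in growth media; readout CellTiter-Glo luminescence. Potency and efficacy were taken from the concentration-response curves.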

[3] = qHTS of pediatric cancer cell lines to identify multiple opportunities for drug repurposing: Primary screen for SJ-GBM2 cells (AID 1347091);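 note: plate controls were DMSO neutral control for no effect and bortezomib for full effect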
Method in brief: as §1

[4] = qHTS of pediatric cancer cell lines to identify multiple opportunities for drug repurposing: Primary screen for A673 cells (AID 1347092); note: nearly all actives have a fitted effect of over 45% in size; note: potency is the fitted concentration of half-maximal effect; for activity change, negative = cytotoxic: % is set by controls: 0 for no effect and ±100 for the full control effect
Method in brief: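 Cells are plated, rested 5 h, dosed by pintool, incubated 48 h, then lysed with CellTiter-Glo and read by luminescence. DMSO is the neutral control; bortezomib at 2.3 uM final is the positive control.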

[5] = qHTS of pediatric cancer cell lines to identify multiple opportunities for drug repurposing: Primary screen for SK-N-MC cells (AID 1347093); note: potency is the fitted concentration of half-maximal effect;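 for activity change, negative = cytotoxic: series mostly up to about 46 µM; plate controls were DMSO neutral control for no effect and bortezomib for full effect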
Method in brief: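 Metabolically active cells were quantified by ATP-dependent luminescence (CellTiter-Glo, 15 min at room temperature) following 48 h treatment. Cells had been plated at 500-1,000 per well and settled for 5 h beforehand.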

[6] = qHTS of pediatric cancer cell lines to identify multiple opportunities for drug repurposing: Primary screen for BT-37 cells (AID 1347094);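 note: series mostly up to about 57 µM; plate controls were DMSO for no effect and bortezomib for full effect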
Method in brief: (§2)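 Viability was measured as metabolically active cells after 48 hours of treatment, read by CellTiter-Glo luminescence. Compounds were tested at multiple final concentrations, giving concentration-response curves.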

[7] = qHTS of pediatric cancer cell lines to identify multiple opportunities for drug repurposing: Primary screen for NB-EBc1 cells (AID 1347095); note: potency is the fitted concentration of half-maximal effect;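 for activity change, negative = cytotoxic: plate controls were DMSO neutral control for no effect and bortezomib for full effect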
Method in brief: as §2

[8] = qHTS of pediatric cancer cell lines to identify multiple opportunities for drug repurposing: Primary screen for U-2 OS cells (AID 1347096);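 note: plate controls were DMSO wells for no effect and bortezomib positive control wells for full effect; nearly all actives have a fitted effect of over 50% in size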
Method in brief: (§3)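 Cells (500-1,000/well) in growth media were settled 5 h at 37 degrees C, then given compounds for 48 h. Viability was read as CellTiter-Glo luminescence. Primary runs used MIPE at 11 points (0.78 nM-46 µM) and NPC at 8 points (0.59 nM-46 µM); follow-ups used 11 points.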

[9] = qHTS of pediatric cancer cell lines to identify multiple opportunities for drug repurposing: Primary screen for SK-N-SH cells (AID 1347098);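 note: DMSO served as neutral control and bortezomib at 2.3 µM as positive control; % is set by controls: 0 for no effect and ±100 for the full control effect; nearly all actives have a fitted effect of over 65% in size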
Method in brief: (§4)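 Cells (500-1,000/well) rested 5 h, then received compounds for 48 h; metabolically active cells were measured by CellTiter-Glo luminescence. Final concentrations spanned up to 46 µM (MIPE, 11-point) or 0.59 nM-46 µM (NPC, 8-point) in primary screens, 11-point in follow-ups.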

[10] = qHTS of pediatric cancer cell lines to identify multiple opportunities for drug repurposing: Primary screen for NB1643 cells (AID 1347099);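 note: plate controls were DMSO neutral control for no effect and bortezomib positive control for full effect; nearly all actives have a fitted effect of over 50% in size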
Method in brief: as §2

[11] = qHTS of pediatric cancer cell lines to identify multiple opportunities for drug repurposing: Primary screen for LAN-5 cells (AID 1347100); note: potency is the fitted concentration of half-maximal effect;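 for activity change, negative = cytotoxic: plate controls were DMSO neutral control for no effect and bortezomib positive control for full effect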
Method in brief: as §3

[12] = qHTS of pediatric cancer cell lines to identify multiple opportunities for drug repurposing: Primary screen for BT-12 cells (AID 1347101);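 note: plate controls were DMSO for no effect and bortezomib positive control for full effect; nearly all actives have a fitted effect of over 25% in size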
Method in brief: as §4

[13] = qHTS of pediatric cancer cell lines to identify multiple opportunities for drug repurposing: Primary screen for Rh18 cells (AID 1347102); note: % is set by controls: 0 for no effect and ±100 for the full control effect; nearly all actives have a fitted effect of over 65% in size
Method in brief: as §3

[14] = qHTS of pediatric cancer cell lines to identify multiple opportunities for drug repurposing: Primary screen for OHS-50 cells (AID 1347103);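 note: plate controls were DMSO neutral control for no effect and bortezomib positive control for full effect; nearly all actives have a fitted effect of over 40% in size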
Method in brief: as §4

[15] = qHTS of pediatric cancer cell lines to identify multiple opportunities for drug repurposing: Primary screen for Saos-2 cells (AID 1347097); note: nearly all actives have a fitted effect of over 40% in size; note: potency is the fitted concentration of half-maximal effect; for activity change, negative = cytotoxic: % is set by controls: 0 for no effect and ±100 for the full control effect
Method in brief: as §2

[16] = qHTS of pediatric cancer cell lines to identify multiple opportunities for drug repurposing: Primary screen for TC32 cells (AID 1347089); note: nearly all actives have a fitted effect of over 60% in size; note: potency is the fitted concentration of half-maximal effect; for activity change, negative = cytotoxic: % is set by controls: 0 for no effect and ±100 for the full control effect
Method in brief: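 Measured quantity: luminescence from CellTiter-Glo, reflecting metabolically active TC32 cells following 48 h of compound. Curves came straight from multi-point titrations, with 8 or 11 points in primary and 11 in confirmatory screening.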

CCN[C@@H]1C[C@H](N)[C@@H](OC2OC(CN)=CCC2N)[C@H](O)[C@H]1O[C@H]1OC[C@](C)(O)[C@H](NC)[C@H]1O (stereo partly drawn)
inactive: activity change, negative = inhibition [1] -23.1% [at 0.593 µM] | activity change, negative = cytotoxic [2] 1.01% [at 0.597 µM] | activity change, negative = cytotoxic [3] 1.88% [at 0.597 µM] | activity change, negative = cytotoxic [4] -2.55% [at 0.597 µM] | activity change, negative = cytotoxic [5] -24.4% [at 0.597 µM] | activity change, negative = cytotoxic [6] 5.98% [at 0.745 µM] | activity change, negative = cytotoxic [7] -22.3% [at 0.597 µM] | activity change, negative = cytotoxic [8] 2.58% [at 0.597 µM] | activity change, negative = cytotoxic [9] -5.21% [at 0.741 µM] | activity change, negative = cytotoxic [10] 4.64% [at 0.597 µM] | activity change, negative = cytotoxic [11] -0.753% [at 0.597 µM] | activity change, negative = cytotoxic [12] 7.6% [at 0.745 µM] | activity change, negative = cytotoxic [13] 7.22% [at 0.597 µM] | activity change, negative = cytotoxic [14] 0.649% [at 0.73 µM]

CCN1CCN(C(=O)N[C@@H](C(=O)N[C@@H]2C(=O)N3C(C(=O)O)=C(CSc4nnnn4C)CS[C@H]23)c2ccc(O)cc2)C(=O)C1=O
inactive: Potency [1] | Potency [2] | Potency [3] | Potency [4] | Potency [5] | Potency [6] | Potency [7] | Potency [8] | Potency [15] | Potency [9] | Potency [10] | Potency [11] | Potency [12] | Potency [14]

CC1CCc2c(N3CCC(O)CC3)c(F)cc3c(=O)c(C(=O)O)cn1c23 (stereo not drawn)
inactive: Potency [1] | Potency [2] | Potency [3] | Potency [4] | Potency [5] | Potency [6] | Potency [7] | Potency [15] | Potency [9] | Potency [10] | Potency [11] | Potency [13] | Potency [14]

O=C(c1ccc(F)cc1)C1CCN(CCn2c(=S)[nH]c3ccccc3c2=O)CC1
inactive: Potency [1] | Potency [16] | Potency [2] | Potency [5] | Potency [7] | Potency [8] | Potency [15] | Potency [11] | Potency [13]
active: Potency [4] 16800 nM

CCO[C@@H]1O[C@H](C(COCc2ccccc2)OCc2ccccc2)[C@H](OCc2ccccc2)[C@H]1O (stereo partly drawn)
active: Potency [15] 26600 nM
inactive: Potency [1] | Potency [16] | Potency [7] | Potency [10] | Potency [11] | Potency [13]

O=c1[nH]c(=O)n([C@H]2C[C@H](O)[C@@H](CO)O2)cc1F
inactive: Potency [1] | Potency [8] | Potency [9] | Potency [10] | Potency [14]
active: Potency [16] 264 nM | Potency [4] 841 nM | Potency [5] 6680 nM | Potency [7] 2370 nM | Potency [11] 1330 nM

C#C[C@]1(O)CC[C@H]2[C@@H]3CCc4cc(OC)ccc4[C@H]3CC[C@@]21C
inactive: Potency [1] | Potency [16] | Potency [2] | Potency [4] | Potency [5] | Potency [6] | Potency [7] | Potency [8] | Potency [15] | Potency [10] | Potency [11] | Potency [12] | Potency [13]

CC(CNC1CCCCC1)OC(=O)c1ccccc1 (stereo not drawn)
inactive: Potency [1] | Potency [2] | Potency [3] | Potency [4] | Potency [5] | Potency [6] | Potency [7] | Potency [8] | Potency [9] | Potency [10] | Potency [11] | Potency [13] | Potency [14]

COc1cc(C(=O)N2CCCCCCC2)cc(OC)c1OC
inactive: Potency [1] | Potency [2] | Potency [3] | Potency [4] | Potency [5] | Potency [6] | Potency [7] | Potency [8] | Potency [15] | Potency [9] | Potency [10] | Potency [11] | Potency [13] | Potency [14]
